Values joined by “and” are separate entries in the source; they are usually repeats but may differ in a detail not shown here. Equal values may be shown once. Records with an inconclusive call do not appear. A call without a number means that no potency is given here. Values without a mark were called inactive. Active and inactive are the calls of the source. Unless noted, calls come from the whole dose curve; as a rule, active = well fitted cell-killing curve with a large enough effect in the repeat runs (not every such curve was filed as active); inconclusive = weak or mixed curves, or effect the other way; inactive = no such curve, though single readings can be large or run the other way.
Biological target: Bile acid receptor (Homo sapiens) (UniProt Q96RI1)
Sequence (Q96RI1 whole entry, looked up): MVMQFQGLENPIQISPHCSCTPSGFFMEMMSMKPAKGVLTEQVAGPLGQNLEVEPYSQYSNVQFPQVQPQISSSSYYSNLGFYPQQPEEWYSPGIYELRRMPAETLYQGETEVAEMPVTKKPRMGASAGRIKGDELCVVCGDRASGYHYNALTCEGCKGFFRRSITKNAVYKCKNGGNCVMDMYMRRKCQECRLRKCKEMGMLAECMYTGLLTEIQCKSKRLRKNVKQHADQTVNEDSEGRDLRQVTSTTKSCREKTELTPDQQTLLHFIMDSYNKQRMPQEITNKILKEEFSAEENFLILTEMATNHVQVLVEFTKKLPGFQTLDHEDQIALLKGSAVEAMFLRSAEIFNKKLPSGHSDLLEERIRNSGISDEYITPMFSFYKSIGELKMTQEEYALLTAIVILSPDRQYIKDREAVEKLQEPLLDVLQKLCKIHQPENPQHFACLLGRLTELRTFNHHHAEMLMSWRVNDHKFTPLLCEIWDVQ
Assay: qHTS assay to identify small molecule agonists of the farnesoid-X-receptor (FXR) signaling pathway (AID 743220; active = well fitted activation curve with a large enough effect in the signal ratio in the repeat runs, not every such curve was filed as active; the % refers to the signal ratio; note: potency is the fitted concentration of half-maximal effect)
Conditions: HEK293T FXR-UAS-bla, beta-lactamase FRET ratio, 16 h; series mostly up to 62.6 µM; activation: at the top concentration
Method in brief: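 FXR-UAS-bla HEK 293T cells carrying a UAS-driven beta-lactamase reporter were plated for 5 h at 37C/5% CO2, then exposed to DMSO-dissolved Tox21 10K compounds for 16 h at 37C. A LiveBLAzer B/G FRET substrate was loaded for 2 h at room temperature before fluorescence reading.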

Compound | Potency | activation [%]
NCCNCCNCCN | inactive | 
O=Cc1ccc(CO)o1 | inactive | 
COc1ccc2cc3[n+](cc2c1OC)CCc1cc2c(cc1-3)OCO2 |  | -1.02
Nc1nc(N)c2nc(-c3ccccc3)c(N)nc2n1 | 49.5 µM (active) and 21.1 µM (active) | 
O=C(O)Cc1c[nH]c2ccccc12 | inactive | 
CCOC(=O)CC(=O)OCC | inactive | 
CCCCCCCCCCCCCC(=O)O | inactive | 
C=C(C)CC(C)(C)C | inactive | 
NC1CCCCC1N (stereo not given) | inactive | 
Cc1cc(C)c(O)c(C)c1 | inactive | 
CN=C(NC#N)NCCSCc1nc[nH]c1C | inactive | 
COCN(COC)c1nc(N(COC)COC)nc(N(COC)COC)n1 | inactive | 
CCCCC(CC)COC(=O)c1ccc(C(=O)OCC(CC)CCCC)cc1 (stereo not given) |  | 2.57
CC(C)c1ccc(C(C)C)cc1 | inactive | 

System: not listed separately
Assay: qHTS assay to identify small molecule antagonists of the farnesoid-X-receptor (FXR) signaling pathway - cell viability counter screen (AID 743221); note: nearly all actives have a fitted effect of over 50% in size; note: potency is the fitted concentration of half-maximal effect
Conditions: FXR-bla HEK293T viability, CellTiter-Glo luminescence, 16 h; series mostly up to 62.6 µM; activity change, negative = cytotoxicity: at the top concentration
Method in brief: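 Here viability was scored by luminescence after CellTiter-Glo addition to wells already read for beta-lactamase. Prior treatment: compound plus CDCA (50 uM final), 16 h, 37 C, HEK 293T FXR-bla cells.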

Compound | Potency | activity change, negative = cytotoxicity [%]
CCN(CC)CCNC(=O)c1ccc(N)cc1 | inactive | 
CN1Cc2c(N)cccc2C(c2ccccc2)C1 (stereo not given) | inactive | 
CC(=O)OC/C=C(\C)CCC=C(C)C | inactive | 
OCCOCCOCCOCCOCCO | inactive | 
NCCNCCNCCN | inactive | 
COc1c2ccoc2cc2oc(=O)ccc12 | inactive | 
CO[Si](CCCNCCN)(OC)OC | inactive | 
CCCOCC(C)O (stereo not given) | inactive | 
O=Cc1ccc(CO)o1 | inactive | 
COc1ccc2cc3[n+](cc2c1OC)CCc1cc2c(cc1-3)OCO2 |  | -3.25
OC1CCCCC1 | inactive | 
Nc1nc(N)c2nc(-c3ccccc3)c(N)nc2n1 | inactive | 
CC(O)CNCC(C)O (stereo not given) | inactive | 
O=C(O)Cc1c[nH]c2ccccc12 | inactive | 
O=[N+]([O-])c1cc(C(F)(F)F)ccc1Cl | inactive | 
CC/C(C)=N/O | inactive | 
CC(C)=CCC/C(C)=C/C=O | inactive | 
CCCCCC(C)=O | inactive | 
CCOC(=O)CC(=O)OCC | inactive | 

Compound | Potency | activity change, negative = cytotoxicity [%]
CCCCCCCCCCCCCC(=O)O | inactive | 
C=C(C)CC(C)(C)C | inactive | 
CCCN(CCC)C(=O)SCC | inactive | 
NC1CCCCC1N (stereo not given) | inactive | 
O=[N+]([O-])c1ccccc1C(F)(F)F | inactive | 
O=C(O)C1=NN(c2ccc(S(=O)(=O)O)cc2)C(=O)C1 | inactive | 
Cc1cc(C)c(O)c(C)c1 | inactive | 
O=c1n(CCCN2CCN(c3cccc(Cl)c3)CC2)nc2ccccn12 | inactive | 
CN=C(NC#N)NCCSCc1nc[nH]c1C | inactive | 
COCN(COC)c1nc(N(COC)COC)nc(N(COC)COC)n1 | inactive | 
CCCCC(CC)COC(=O)c1ccc(C(=O)OCC(CC)CCCC)cc1 (stereo not given) | inactive | 
OC[C@H]1O[C@@H](Oc2ccc(O)cc2)[C@H](O)[C@@H](O)[C@@H]1O | inactive | 
COC(=O)/C=C\C(=O)OC | inactive | 
CC(C)c1ccc(C(C)C)cc1 | inactive | 
O=C(NCC1CCCCN1)c1cc(OCC(F)(F)F)ccc1OCC(F)(F)F (stereo not given) | inactive | 
CC(CN1c2ccccc2Sc2ccccc21)N(C)C (stereo not given) | 49.5 µM (active) | 
CCc1cccc(CC)c1N | inactive | 
Brc1ccc(Oc2ccc(Br)cc2)cc1 | inactive | 
Clc1cccc(Cl)c1NC1=NCCN1 | inactive | 

Biological target: Vitamin D3 receptor (Homo sapiens) (UniProt P11473)
Sequence (P11473 whole entry, looked up): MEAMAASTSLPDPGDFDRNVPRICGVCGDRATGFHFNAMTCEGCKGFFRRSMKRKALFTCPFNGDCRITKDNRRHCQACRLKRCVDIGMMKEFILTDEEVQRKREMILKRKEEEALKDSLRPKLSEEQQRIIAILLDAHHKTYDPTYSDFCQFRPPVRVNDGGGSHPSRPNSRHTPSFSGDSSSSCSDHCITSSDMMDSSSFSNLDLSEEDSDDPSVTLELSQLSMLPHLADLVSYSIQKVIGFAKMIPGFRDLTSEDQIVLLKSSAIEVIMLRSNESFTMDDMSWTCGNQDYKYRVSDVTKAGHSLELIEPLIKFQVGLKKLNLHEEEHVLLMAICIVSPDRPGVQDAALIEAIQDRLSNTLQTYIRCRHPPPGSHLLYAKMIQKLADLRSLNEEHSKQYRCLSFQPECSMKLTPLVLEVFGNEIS
Assay: qHTS assay to identify small molecule agonists of the vitamin D receptor (VDR) signaling pathway (AID 743222; calls by dose curve)
Conditions: HEK293T VDR-UAS-bla, beta-lactamase FRET ratio, 16 h; series mostly up to 63.5 µM; activation: at the top concentration
Method in brief: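 Fluorescence from cleaved LiveBLAzer B/G FRET substrate served as readout. VDR-bla cells had been treated 16 h at 37C with test compounds in DMSO, following a 4 h settling period, and substrate was loaded for 2 h at RT.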

Compound | outcome | activation
OCCOCCOCCOCCOCCO | inactive | 
NCCNCCNCCN | inactive | 
COc1c2ccoc2cc2oc(=O)ccc12 | inactive | 
CO[Si](CCCNCCN)(OC)OC |  | 0% [at 81.1 µM]
CCCOCC(C)O (stereo not given) | inactive | 
O=Cc1ccc(CO)o1 |  | -11.4%
OC1CCCCC1 | inactive | 
CC(O)CNCC(C)O (stereo not given) |  | -4.26%
O=C(O)Cc1c[nH]c2ccccc12 | inactive | 
CC/C(C)=N/O | inactive | 
CC(C)=CCC/C(C)=C/C=O |  | 1.7% [at 81.1 µM]
CCCCCC(C)=O | inactive | 
CCOC(=O)CC(=O)OCC | inactive | 
CCCCCCCCCCCCCC(=O)O | inactive | 
C=C(C)CC(C)(C)C | inactive | 
CCCN(CCC)C(=O)SCC | inactive | 
NC1CCCCC1N (stereo not given) | inactive | 
O=[N+]([O-])c1ccccc1C(F)(F)F | inactive | 
CN=C(NC#N)NCCSCc1nc[nH]c1C | inactive | 
COCN(COC)c1nc(N(COC)COC)nc(N(COC)COC)n1 | inactive | 
OC[C@H]1O[C@@H](Oc2ccc(O)cc2)[C@H](O)[C@@H](O)[C@@H]1O | inactive | 
COC(=O)/C=C\C(=O)OC |  | -1.07%
CC(C)c1ccc(C(C)C)cc1 | inactive | 
O=C(NCC1CCCCN1)c1cc(OCC(F)(F)F)ccc1OCC(F)(F)F (stereo not given) |  | -0.365%
Brc1ccc(Oc2ccc(Br)cc2)cc1 | inactive | 
Clc1cccc(Cl)c1NC1=NCCN1 | inactive | 

Biological target: Vitamin D3 receptor (Homo sapiens) (UniProt P11473)
Assay: qHTS assay to identify small molecule antagonists of the vitamin D receptor (VDR) signaling pathway (AID 743223; active = well fitted inhibition curve with a large enough effect in the signal ratio in the repeat runs, not every such curve was filed as active; the % refers to the signal ratio)
Conditions: VDR-UAS-bla HEK293T, beta-lactamase FRET ratio, 16 h; series mostly up to 61 µM; activity change, negative = inhibition: at the top concentration
Method in brief: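 Inhibition of agonist-driven VDR signalling is scored in VDR-bla cells: 3 nM final 1alpha,25-dihydroxyvitamin D3 plus compound, 16 h at 37C, then beta-lactamase detection by FRET substrate fluorescence after 2 h.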

Compound | activity change, negative = inhibition | Potency
OCCOCCOCCOCCOCCO | -13% [at 78.8 µM] | 
NCCNCCNCCN |  | inactive
COc1c2ccoc2cc2oc(=O)ccc12 |  | inactive
CO[Si](CCCNCCN)(OC)OC | -15.6% [at 78.8 µM] | 
CCCOCC(C)O (stereo not given) |  | inactive
O=Cc1ccc(CO)o1 |  | inactive
COc1ccc2cc3[n+](cc2c1OC)CCc1cc2c(cc1-3)OCO2 | -20.2% | 
OC1CCCCC1 |  | inactive
CC(O)CNCC(C)O (stereo not given) | -4.83% [at 78.8 µM] | 
O=C(O)Cc1c[nH]c2ccccc12 |  | inactive
CC/C(C)=N/O |  | inactive
CC(C)=CCC/C(C)=C/C=O | 0.929% [at 78.8 µM] | 
CCCCCC(C)=O | 16.7% [at 78.8 µM] | 
CCOC(=O)CC(=O)OCC |  | inactive
CCCCCCCCCCCCCC(=O)O | 8.9% | 
C=C(C)CC(C)(C)C |  | inactive
CCCN(CCC)C(=O)SCC | -0.548% | 
NC1CCCCC1N (stereo not given) | -0.254% | 
O=[N+]([O-])c1ccccc1C(F)(F)F | -6.17% | 
CN=C(NC#N)NCCSCc1nc[nH]c1C | 5.3% | 
COCN(COC)c1nc(N(COC)COC)nc(N(COC)COC)n1 |  | inactive
OC[C@H]1O[C@@H](Oc2ccc(O)cc2)[C@H](O)[C@@H](O)[C@@H]1O | 4.7% | 
COC(=O)/C=C\C(=O)OC | 12.1% | 
CC(C)c1ccc(C(C)C)cc1 | 5.98% [at 78.8 µM] | 
O=C(NCC1CCCCN1)c1cc(OCC(F)(F)F)ccc1OCC(F)(F)F (stereo not given) |  | inactive
Brc1ccc(Oc2ccc(Br)cc2)cc1 | 0.669% | 
Clc1cccc(Cl)c1NC1=NCCN1 |  | inactive
